Reference: PubChem BioAssay (NCI)
About 83,000 compounds went through this panel and 20% of them were active in at least one assay; those are over-represented in the sample as a whole.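 Method: cells in 96-well plates; compound added at one concentration; 48 h incubation; percent growth measured; values under 10 scored active.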 Unmarked numbers belong to inactive results. The source made the active and inactive calls. Where a SMILES comes first, the peptide text is derived from it. Bridges are numbered along the chain shown (N, C = ends). [ ]: non-standard residue; d: D form. The star is where a group is joined. ξ: configuration not given here. ξNMePhe(4-NMe2) = CNC(Cc1ccc(N(C)C)cc1)C(=O)O; Picolinoyl(3-OH) = O=C(c1ncccc1O)*; ξPip(4-oxo) = O=C1CCNC(C(=O)O)C1; Phg = N[CH](C(=O)O)c1ccccc1; Abu = CC[CH](N)C(=O)O

Tests used:
Experiment in all cases: NCI-60 one-dose screen, 48 h (100 = growth as untreated, 0 = no growth, -100 = all killed)
[1] = system: HCT-15 colon; conditions: 10 µM
[2] = system: HT29 colon; conditions: 10 µM
[3] = system: SNB-75 CNS; conditions: 10 µM
[4] = system: SNB-19 CNS; conditions: 10 µM
[5] = system: U251 CNS; conditions: 10 µM
[6] = system: PC-3 prostate; conditions: 10 µM
[7] = system: SK-MEL-5 melanoma; conditions: 10 µM
[8] = system: UACC-62 melanoma; conditions: 10 µM unless noted
[9] = system: LOX IMVI melanoma; conditions: 10 µM
[10] = system: SK-MEL-2 melanoma; conditions: 10 µM
[11] = system: EKVX NSCLC; conditions: 10 µM
[12] = system: SN12C renal; conditions: 10 µM
[13] = system: UO-31 renal; conditions: 10 µM
[14] = system: TK-10 renal; conditions: 10 µM unless noted
[15] = system: ACHN renal; conditions: 10 µM
[16] = system: CAKI-1 renal; conditions: 10 µM
[17] = system: CCRF-CEM leukemia; conditions: 10 µM
[18] = system: MOLT-4 leukemia; conditions: 10 µM
[19] = system: SK-MEL-28 melanoma; conditions: 10 µM
[20] = system: A498 renal; conditions: 10 µM

Row | Compound | growth [1] [%] | growth [2] [%] | growth [3] | growth [4] [%] | growth [5] | growth [6] | growth [7] | growth [8] [%] | growth [9] | growth [10] [%] | growth [11] [%] | growth [12] [%] | growth [13] | growth [14] | growth [15] | growth [16] | growth [17] | growth [18] | growth [19] [%] | growth [20]
1 | COc1cc2c(cc1O)CC[C@@H]1C2CC[C@@]2(C)C1CC[C@@H]2O (stereo partly specified) | 29.9 | 22.4 | 3.42% (active) | 28.9 | 33.5% | 19.7% | -22.1% (active) | 22.2 | 48% | 71.1 | 37.9 | 53.2 | 41.8% | 63% | 61.9% | 33.7% | 8.85% (active) | 31.8% | – | –
2 | CCc1nc(N)nc(N)c1-c1ccc(Cl)cc1 | 34.1 | 47.5 | 77% | 88.4 | 46.3% | 60.5% | 24.3% | – | 31.2% | – | 74.9 | 64.7 | – | 104% | 40.9% | 91.4% | 68.4% | 56.4% | 94.1 | 87.7%
3 | Cc1ccc(C(=O)NC2c3ccccc3Oc3ccccc32)cc1 | 39.6 | 23.4 | 34.9% | 49 | 56.5% | 53.4% | 62.7% | – | 45% | – | 64.6 | – | 34.4% | 54.4% | 40% | 64.9% | 56.7% | 45.5% | 61.4 | 43.5%
4 | CC(=O)c1ccc2c(ccc3ccccc32)c1 | 68.4 | 95.6 | 105% | 99.4 | 92.1% | 104% | 96.8% | 96.5 | 107% | – | – | 102 | 100% | – | 110% | 107% | 86.2% | 93% | 108 | 92.8%
5 | C/C(=N\O)C1(O)CCCCC1 | 93.6 | 110 | 91.7% | 105 | 95.1% | 129% | 87.9% | 59.2 | 98.8% | – | – | 101 | 96.8% | – | 97.7% | 99.3% | 99.4% | 89.8% | 114 | 99.1%
6 | COc1ncnc2c1cnn2C | 98.9 | 107 | 113% | 110 | 106% | 101% | 101% | 98.9 | 98% | – | 100 | 98.2 | – | 108% | 98.1% | 105% | 97% | 89.9% | 111 | 99.7%
7 | COc1cc2c3c(n(C)c(=O)c2cc1OC)-c1cc2c(cc1C3=O)OCO2 | 81 | 47.4 | 10.5% | 54.6 | 36% | 46.8% | 63.6% | 40.1 | 39.9% | 113 | 94.2 | 87 | 32.6% | 101% | 26.6% | – | 29.5% | 18.3% | – | 75.5%
8 | O=C(O)/C=C/C(=O)NCc1ccccc1 | 97.3 | 105 | 81.9% | 115 | 118% | 101% | 101% | 118 | 97% | – | – | 108 | 90.9% | – | 97.9% | 102% | – | 101% | 105 | 109%
9 | Cc1ccc(CCCC(=O)O)c(C)c1 | 99 | 98.8 | 79.2% | 101 | 94.1% | 97.1% | 102% | 102 | 99.3% | – | – | 97.9 | 90.9% | 95% | 98.3% | 99.7% | – | 98.7% | 98.1 | 101%
10 | CO[C@H]1C[C@@H]2CC[C@@H](C)[C@@](O)(O2)C(=O)C(=O)N2CCCC[C@H]2C(=O)O[C@H]([C@H](C)C[C@@H]2CC[C@@H](O)[C@H](OC)C2)CC(=O)[C@H](C)C=C(C)[C@@H](O)[C@@H](OC)C(=O)[C@H](C)C[C@H](C)/C=C/C=C/C=C1C | 42.7 | 45.3 | 13.3% | 46.2 | 51.8% | 44% | 24.8% | 43.8 | 51.9% | 75.8 | 36.5 | 74.2 | 26.3% | 71.7% | 59.3% | 52.2% | 30.6% | 37.4% | – | –
11 | Oc1ccc2c(c1)OCC1(O)Cc3cc(O)c(O)cc3C21 (stereo unspecified) | 80.6 | 92.4 | 22.8% | 117 | 90.7% | 69.5% | 95.5% | 91.5 | 98.2% | 65.7 | 107 | 100 | 58.9% | 106% | 104% | 85.5% | 71.5% | 316% | – | 99.1%
12 | CCCCN(CCCC)CCCO | 100 | 126 | 86.7% | 112 | 116% | 180% | 104% | 106 | 101% | – | 110 | 107 | – | 85% | 105% | 106% | – | 113% | 110 | 114%
13 | O=C(CCl)N1CCN(C/C=C/c2ccccc2)CC1 | 86.3 | 79.2 | 92.6% | 95.2 | 90.7% | 89% | 86.6% | 76.6 | 2.58% (active) | – | – | 64.6 | 93.1% | 85.6% | 95.8% | 99.3% | 21.7% | 71.4% | 94.4 | 94%
14 | CCCNc1ccc(C2=NCCCN2)cc1 | 97.8 | 96 | 84.2% | 102 | 87.4% | 94.6% | 97.5% | – | 95.1% | – | – | 109 | 81.7% | – | 102% | 101% | 99.1% | 93.7% | 114 | 71.7%
15 | CCC1NC(=O)C(NC(=O)c2ncccc2O)C(C)OC(=O)C(c2ccccc2)NC(=O)C2CC(=O)CCN2C(=O)C(Cc2ccc(N(C)C)cc2)N(C)C(=O)C2CCCN2C1=O (stereo unspecified) (tested in a mixture with another compound) ({Picolinoyl(3-OH)}-T[Abu]P[ξNMePhe(4-NMe2)][ξPip(4-oxo)][Phg]; ester 1-C; configuration not given here) | 79.3 | 43.6 | 45.4% | 78.4 | 64.9% | 55.5% | -21.7% (active) | 50.9 | 49.2% | 95.9 | 41 | 75 | 90.8% | 91% | 47.5% | 50.8% | 32% | 42.2% | – | –
16 | CC1OC(Oc2c(-c3ccc(O)c(O)c3)oc3cc(O)cc(O)c3c2=O)C(O)C(O)C1O (stereo unspecified) | 113 | 107 | 96.5% | 105 | 104% | 95.5% | – | 103 | 97.1% | 104 | 110 | 102 | 92.5% | 103% | 113% | 102% | 106% | 108% | 105 | 99.5%
17 | COc1cc(-c2ccc(NC(=O)NC3CC3)c(OC)c2)ccc1NC(=O)NC1CC1 | 31.2 | 48.6 | 89.4% | 84.7 | 37.4% | 41.6% | – | 70.7 | 36.8% | 96.3 | 94.6 | 91.6 | 46.5% | 99.6% | 63.8% | – | 47.8% | 38.1% | 86.7 | 59.3%
18 | O=C(Nc1cccc(NC(=O)Nc2cc(C(F)(F)F)ccc2Cl)c1)Nc1cc(C(F)(F)F)ccc1Cl | 20.3 | 12.4 | 16.1% | 36.2 | -17.2% (active) | 1.7% (active) | 29.4% | 19.5 | 10.2% | – | – | 22 | 0.156% (active) | -13.8% (active) | 9.11% (active) | -2.82% (active) | 5.91% (active) | 2.16% (active) | 34.4 | -3.96% (active)
